# Laboratory results as given in PubChem BioAssay (NCATS).
# Inconclusive results are not listed. Where a call stands in place of a potency, no number is given. Activity calls are given as the source filed them. Unless noted, the call rests on the fitted dose curve.
# Tests used:
# [1] = qHTS for Inhibitors of Plasmodium falciparum (CP250) proliferation (AID 504320; active means well fitted inhibition curve with a large enough effect)
# Method in brief: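 Erythrocytes infected with P. falciparum line (0.3% parasitemia, 2.5% hematocrit final) incubated with compounds 72 h at 37 °C, 5% CO2; SYBR Green lysis buffer added, fluorescence read next day. Normalized to 0.29 uM artemisinin and DMSO.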
# [2] = molecular target: Atrial natriuretic peptide receptor 1 (Homo sapiens) (UniProt P16066); test: Natriuretic polypeptide receptor (hNpr1) antagonism - Pilot CMLD screen (AID 1347052);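 further: HEK293 cells with hNpr1 stimulated by hNppA peptide at 0.1 nM; cGMP level read as GloSensor luciferase luminescence after agonist stimulation; series mostly up to about 9.2 µM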
# Chain of Atrial natriuretic peptide receptor 1 (Homo sapiens) (P16066 whole entry, looked up): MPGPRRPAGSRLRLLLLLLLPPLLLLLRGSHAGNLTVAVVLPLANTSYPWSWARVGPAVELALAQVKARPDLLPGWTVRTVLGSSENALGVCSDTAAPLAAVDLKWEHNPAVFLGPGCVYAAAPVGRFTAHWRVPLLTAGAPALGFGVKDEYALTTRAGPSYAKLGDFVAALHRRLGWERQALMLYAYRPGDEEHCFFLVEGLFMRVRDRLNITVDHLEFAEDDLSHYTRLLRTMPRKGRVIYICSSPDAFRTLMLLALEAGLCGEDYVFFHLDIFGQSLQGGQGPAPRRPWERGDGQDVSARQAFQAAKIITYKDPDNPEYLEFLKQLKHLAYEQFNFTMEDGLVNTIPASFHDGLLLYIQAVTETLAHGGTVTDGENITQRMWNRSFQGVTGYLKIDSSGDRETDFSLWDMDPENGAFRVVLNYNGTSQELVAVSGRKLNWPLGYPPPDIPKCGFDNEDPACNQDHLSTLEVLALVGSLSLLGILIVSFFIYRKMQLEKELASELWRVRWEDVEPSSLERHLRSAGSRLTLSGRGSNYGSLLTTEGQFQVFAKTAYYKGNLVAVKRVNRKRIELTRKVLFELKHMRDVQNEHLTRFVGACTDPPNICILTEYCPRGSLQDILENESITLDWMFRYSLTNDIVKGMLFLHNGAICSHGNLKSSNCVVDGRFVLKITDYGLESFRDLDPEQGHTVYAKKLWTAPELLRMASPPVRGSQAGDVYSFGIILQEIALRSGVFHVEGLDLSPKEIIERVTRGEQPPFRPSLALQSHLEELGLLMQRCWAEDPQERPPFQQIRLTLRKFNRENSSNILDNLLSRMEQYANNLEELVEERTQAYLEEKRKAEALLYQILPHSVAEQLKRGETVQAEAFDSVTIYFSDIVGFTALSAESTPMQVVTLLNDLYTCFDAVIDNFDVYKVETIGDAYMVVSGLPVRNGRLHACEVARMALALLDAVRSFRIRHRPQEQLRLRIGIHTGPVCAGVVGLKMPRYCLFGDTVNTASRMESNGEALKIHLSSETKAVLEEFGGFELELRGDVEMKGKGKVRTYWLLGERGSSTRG
Structure (SMILES),Potency [1],Potency [2]
COc1cccc([C@@H]2Oc3ccc(Br)cc3C[C@@H]2OC(=O)Nc2cc(OC)c(OC)c(OC)c2)c1,inactive,inactive
C[C@@H]1[C@@H](c2ccccc2)c2cc3ccccc3nc2-c2nc3ccccc3cc2[C@H]1C(=O)N1CCCC1,inactive,inactive
CC1=C[C@H]2c3ccccc3C[C@H]2CO[C@]12C(=O)N(Cc1ccc(Br)cc1)c1ccccc12,inactive,inactive
